21 molecules from PubChem BioAssay (NCI) can be followed below.

A short description of assay [1]: NCI Yeast Anticancer Drug Screen. Data for the rad50 strain (AID 155).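 Also: 0% = growth of vehicle-only cultures of the same strain.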 Particulars: S. cerevisiae rad50 strain growth inhibition; at 50.0 µM; hits give high values. In a few lines:
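Relative growth inhibition (compound vs vehicle) was measured in yeast with a defined repair-gene alteration.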

A short description of assay [2]: NCI Yeast Anticancer Drug Screen. Data for the mec2-1 strain (AID 157). The following applies: S. cerevisiae mec2-1 strain, at 50.0 µM, hits give high values. In a few lines: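 Cells of the genetically defined mec2-1 yeast strain are incubated with test compound. Inhibition of growth is calculated against vehicle-treated controls.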
The nature of assay [3]: NCI Yeast Anticancer Drug Screen. Data for the sgs1 mgt1 strain (AID 161).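 Also: 0% = growth of cultures given vehicle only.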 The following applies: S. cerevisiae sgs1 mgt1 strain, at 50.0 µM, hits give high values. In a few lines:
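Inhibition of yeast growth, normalised to vehicle-treated controls, is reported for a strain bearing genetic alterations in DNA damage repair.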

The nature of assay [4]: NCI Yeast Anticancer Drug Screen. Data for the cln2 rad14 strain (AID 165).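 Also: 0% = growth equal to vehicle treated cultures.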 The following applies: S. cerevisiae cln2 rad14 strain, at 50.0 µM, hits give high values. In a few lines:
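The screen exposed genetically defined yeast (cln2 rad14) to test compounds and scored growth inhibition relative to vehicle-treated controls.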

A short description of assay [5]: NCI Yeast Anticancer Drug Screen. Data for the bub3 strain (AID 167). Particulars: S. cerevisiae bub3 mutant strain, at 50.0 µM, hits give high values. In a few lines: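 Screening used yeast with an engineered genetic alteration affecting cell cycle control. Compound-exposed cultures were compared with vehicle cultures, and reduced growth was taken as inhibition.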

Assay [6] is described as follows: NCI Yeast Anticancer Drug Screen. Data for the mlh1 rad18 strain (AID 175). Particulars: S. cerevisiae mlh1 rad18 strain growth inhibition; at 50.0 µM; hits give high values. A digest of the protocol:
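Compound-treated yeast growth, normalised to vehicle controls. Strain bears defined DNA repair mutations.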

Compounds without any hit were thinned out: in the full panel of roughly 79,000, 15% have a hit. Values without a mark were called inactive. Activity calls are given as the source filed them. Rule as the data show it: active = growth inhibition above about 70%; inactive = the rest.

As for `NNc1nc(N2CCOCC2)c2[nH]cnc2n1`, the growth inhibition in assay [1] was -1.3%; in assay [2], -5.45%; in assay [3], 14.2%; in assay [4], 4.5%; in assay [5], -9.9%; in assay [6], 4.75%.
Regarding `CC(C(=O)O)c1ncnn1-c1ccccc1` (stereo unspecified), the growth inhibition is -3.35% in assay [1]; 41% in assay [2]; 6.45% in assay [3]; 4.85% in assay [4]; 10.6% in assay [5]; 2.65% in assay [6].
In the case of `CC(C/C=C(/C=O)C(C)CC(C)(C)C)CC(C)(C)C` (stereo unspecified), the growth inhibition is 43.9% in assay [1]; 20.2% in assay [2]; 36.3% in assay [3]; -24.1% in assay [4]; 4.85% in assay [5]; 61.8% in assay [6].
On to `CCCCC(/C=C(/C)C(=O)O)CC` (stereo unspecified), for which the growth inhibition in assay [1] was 6.9%; in assay [2], 1.6%; in assay [3], 3.9%; in assay [4], -1.8%; in assay [5], 3.3%; in assay [6] it was 0.9%.
For `CCN1C(=O)NC(C)(c2ccccc2)C1=O` (stereo unspecified), the growth inhibition in assay [1] is -2.9%; in assay [2], 3.35%; in assay [3], -3.45%; in assay [4] it was -11.3%; in assay [5] it was 10.1%; in assay [6] it was 2.1%.
On to `CCOC(=O)c1c(C)c2c(n1C)CCC(CCC(C)=O)C2=O` (stereo unspecified), for which the growth inhibition in assay [1] was 5.6%; in assay [2], 5.5%; in assay [3], -0.4%; in assay [4], 14.3%; in assay [5], 6.7%; in assay [6], 3.15%.
In the case of `NC(CSS(=O)(=O)c1ccccc1)C(=O)O` (stereo unspecified), the growth inhibition in assay [1] is 4%; in assay [2] it was -37.5%; in assay [3], -0.75%; in assay [4], 0.5%; in assay [5], -10.6%; in assay [6], 0.3%.
Regarding `COC(=O)CC(c1ccc(OC)cc1)c1cc2c(cc1OC)OCO2` (stereo unspecified), the growth inhibition in assay [1] is 3.45%; in assay [2], 3.75%; in assay [3], 2.75%; in assay [4] it was 7.5%; in assay [5], 18.3%; in assay [6], 15.5%.
Consider `CC1CCS(=O)(=O)C1` (stereo unspecified), for which the growth inhibition in assay [1] is -12.8%; in assay [2] it was -23.1%; in assay [3] it was -35.9%; in assay [4] it was 6.8%; in assay [5] it was -8.4%; in assay [6], -10.1%.
For `Cc1c([N+](=O)[O-])cc(C(=O)O)cc1[N+](=O)[O-]`, the growth inhibition in assay [1] was 35.6%; in assay [2] it was -0.15%; in assay [3] it was 16.4%; in assay [4], -7.4%; in assay [5], 2.55%; in assay [6] it was 27.9%.
Consider `O=c1[nH]c2cc(Cl)ccc2nc1/C=C(\O)c1ccc([N+](=O)[O-])cc1`, for which the growth inhibition is 25.6% in assay [1]; 21.8% in assay [2]; 37.4% in assay [3]; 7.85% in assay [4]; 6.55% in assay [5]; 54% in assay [6].
`CCCCCCCCc1ccccc1`: the growth inhibition in assay [1] is 34.6%; in assay [2] it was 30.9%; in assay [3], 35.6%; in assay [4] it was 13.5%; in assay [5], 9.75%; in assay [6] it was 21.8%.
Regarding `CC(=O)NC1C(OCc2ccccc2)OC(CO)C(O)C1OCC(=O)N1CCCC1C(=O)NC(CCC(=O)NCCCCCNc1c2ccccc2nc2cccc([N+](=O)[O-])c12)C(N)=O` (stereo unspecified), the growth inhibition was 42.9% in assay [1]; 57.6% in assay [2]; 47.6% in assay [3]; 78.2% (active) in assay [4]; 0.55% in assay [5]; 72.5% (active) in assay [6].
For the molecule `Cc1cn(C2OC(CO)C(O)C(O)C2O)c(=O)[nH]c1=O` (stereo unspecified), the growth inhibition in assay [1] is -1.4%; in assay [2], 5.65%; in assay [3], -5.45%; in assay [4], -3.2%; in assay [5], 15.2%; in assay [6], 0.9%.
As to `CC(=O)/C(=C/n1c(=S)sc2ccccc21)C(=O)Nc1ccccc1C`, the growth inhibition in assay [1] was -3.75%; in assay [2], 0.9%; in assay [3], 54.4%; in assay [4] it was 15.9%; in assay [5], 9.2%; in assay [6] it was 41.6%.
`Cc1ccc(/C=C/C(=N/Nc2ccccc2)C(C)CN(C)C)cc1` (stereo unspecified): the growth inhibition in assay [1] is -3.2%; in assay [2], -10.1%; in assay [3], -3.25%; in assay [4], -15.3%; in assay [5], -1.35%; in assay [6] it was -5%.
For `CCCCCCCCCCOc1ccc(C2=C(c3ccccc3)C(=O)C(c3ccccc3)=C2c2ccccc2)cc1`, the growth inhibition in assay [1] is 25.3%; in assay [2], 10.4%; in assay [3], 17.4%; in assay [4], 14.9%; in assay [5], -5.3%; in assay [6], 3.6%.
Regarding `C=C1C2CCC3(CCC4C5(C)CCCC4(C=NC5)C3C2)C1O` (stereo unspecified), the growth inhibition in assay [1] was 8.5%; in assay [2] it was -10.7%; in assay [3], 3.6%; in assay [4] it was 6.75%; in assay [5], -7.3%; in assay [6], 1.6%.
Regarding `CCCCCCO/N=C\c1c2c(O)c3c(O)c(C)c4c(c3c1O)C(=O)C(C)(O/C=C\C(OC)C(C)C(OC(C)=O)C(C)C(O)C(C)C(O)C(C)/C=C\C=C(\C)C(=O)N2)O4` (stereo unspecified), the growth inhibition in assay [1] is 25.2%; in assay [2], 63.4%; in assay [3], 36.6%; in assay [4], 54%; in assay [5], 26.2%; in assay [6], 53.9%.
For the molecule `CC(C)/C=C1\CCC(CN(C)C)C1=O` (stereo unspecified), the growth inhibition in assay [1] is 30.4%; in assay [2], 56.1%; in assay [3] it was 68.8%; in assay [4], 31.4%; in assay [5] it was 75% (active); in assay [6], 85.8% (active).
`O=C1C2=Cc3ccccc3OC2(O)Oc2cc(O)ccc21` (stereo unspecified): the growth inhibition in assay [1] was 10.5%; in assay [2], 11.2%; in assay [3], 0.05%; in assay [4] it was -4.1%; in assay [5], -2.15%; in assay [6] it was -36.6%.
